# Assay results: the supplement of paper PMC6331611
# ± gives the standard deviation of the averaged measurements. Whole data set: some 1,600 compounds, median “normalized growth (OD600, IQM-normalized) in LPM” near 1, cut for the lowest 2% near 0.014. What follows is part of a selection rich in the lowest values, with near analogues and random picks from the rest.
# Tested on: Salmonella enterica serovar Typhimurium SL1344
# Assay: normalized growth (OD600, IQM-normalized) in LPM (fraction of plate interquartile mean); higher = more bacterial growth (less inhibition)
# Conditions: LPM pH 5.8; 10 µM; 16 h
row,SMILES,normalized growth
1,CCNC(=O)/C=C/c1cccc(Br)c1,1.08 ± 0.035
2,CC(S)C(=O)NCC(=O)O (configuration not stated),0.982 ± 0.071
3,C[C@@H]1NC(=O)[C@@H](N)CNC(=O)[C@H](C2CCNC(=N)N2)NC(=O)/C(=C/NC(N)=O)NC(=O)[C@H](CNC(=O)CC(N)CCCN)NC1=O.N=C1NCC[C@H]([C@@H]2NC(=O)/C(=C/NC(N)=O)NC(=O)[C@H](CNC(=O)C[C@@H](N)CCCN)NC(=O)[C@H](CO)NC(=O)[C@@H](N)CNC2=O)N1,0.985 ± 0.046
4,CC(=O)c1ccc2c(c1)N(CCCN1CCN(CCO)CC1)c1ccccc1S2,0.869 ± 0.053
5,CCCCCCCCCCCCCCCC(=O)OC[C@@H](NC(=O)C(Cl)Cl)[C@H](O)c1ccc([N+](=O)[O-])cc1,1.04 ± 0.082
6,O=C(OOC(=O)c1ccccc1)c1ccccc1,1.08 ± 0.046
7,N=C(N)c1ccc(N=NNc2ccc(C(=N)N)cc2)cc1,0.766 ± 0.035
8,Oc1ccc(Cl)c2cccnc12,0.847 ± 0.037
9,COc1cc([C@@H]2c3cc4c(cc3[C@@H](O[C@@H]3O[C@@H]5CO[C@@H](c6cccs6)O[C@H]5[C@H](O)[C@H]3O)[C@H]3COC(=O)[C@H]23)OCO4)cc(OC)c1O,0.882 ± 0.027
10,Nc1cc(C(Cl)=C(Cl)Cl)c(S(N)(=O)=O)cc1S(N)(=O)=O,1.01 ± 0.036
11,CN(C/C=C/c1ccccc1)Cc1cccc2ccccc12,0.885 ± 0.019
12,CO[C@H]1/C=C/O[C@@]2(C)Oc3c(C)c(O)c4c(O)c(c(/C=N/N5CCN(C)CC5)c(O)c4c3C2=O)NC(=O)/C(C)=C\C=C\[C@H](C)[C@H](O)[C@@H](C)[C@@H](O)[C@@H](C)[C@H](OC(C)=O)[C@@H]1C,0.0102 ± 0.00021
13,C[C@@H]1CN(c2c(F)c(F)c3c(=O)c(C(=O)O)cn(C4CC4)c3c2F)C[C@H](C)N1,0.0487 ± 0.0099
14,O=C(O)CCNC(=O)c1ccc(/N=N/c2ccc(O)c(C(=O)O)c2)cc1,1 ± 0.051
15,CC1/C=C/C=C/C=C/C=C/C=C/C=C/C=C/C(OC2O[C@H](C)[C@@H](O)[C@H](N)[C@@H]2O)CC(O)C(C(=O)O)C(O)CC(=O)CC(O)CC(O)CC(O)CC(=O)CCCC(=O)CC(=O)OC1C(C)CC(C)C(O)CC(=O)c1ccc(N)cc1 (some centres not stated),1.03 ± 0.045
16,OC[C@@H](O)[C@@H](O)CO,0.975 ± 0.05
17,COc1cccc(OC)c1C(=O)N[C@@H]1C(=O)N2[C@@H]1SC(C)(C)[C@@H]2C(=O)O,1.12 ± 0.019
18,CC(C)(Oc1ccc(C(=O)c2ccc(Cl)cc2)cc1)C(=O)O,0.976 ± 0.024
19,COc1cccc2c1C(=O)c1c(O)c3c(c(O)c1C2=O)C[C@@](O)(C(C)=O)C[C@@H]3O[C@H]1C[C@H](N)[C@H](O)[C@H](C)O1,0.946 ± 0.016
20,OC[C@H]1O[C@H](O[C@H]2[C@H](O)[C@@H](O)C(O)O[C@@H]2CO)[C@H](O)[C@@H](O)[C@@H]1O (some centres not stated),1.06 ± 0.12
21,C#C[C@]1(O)CC[C@H]2[C@@H]3[C@H](C)CC4=C(CCC(=O)C4)[C@H]3CC[C@@]21C,0.987 ± 0.048
22,CCN(CC)CCc1nc(-c2ccccc2)no1,0.956 ± 0.062
23,Nc1ncnc(Nc2ccc(Cl)cc2)n1,0.999 ± 0.071
24,CCN(CC)C(=O)c1cccnc1,1.14 ± 0.095
25,O=C(O)c1ccc(S(=O)(=O)N(Cl)Cl)cc1,0.999 ± 0.013
26,CC(=O)Oc1cccc(C(=O)O)c1OC(C)=O,0.912 ± 0.079

row,SMILES,normalized growth
1,N=C(N)NCC1COC2(CCCCC2)O1 (configuration not stated),0.863 ± 0.015
2,O=C1C(CC[S+]([O-])c2ccccc2)C(=O)N(c2ccccc2)N1c1ccccc1 (configuration not stated),1.097 ± 0.0059
3,Nc1ccn([C@@H]2O[C@H](CO)[C@@H](O)[C@@H]2O)c(=O)n1,1.01 ± 0.067
4,C=C1c2c(Cl)ccc(O)c2C(=O)C2=C(O)[C@]3(O)C(=O)C(C(N)=O)=C(O)[C@@H](N(C)C)[C@@H]3[C@@H](O)[C@H]12.O=C(O)c1cc(S(=O)(=O)O)ccc1O,0.0199 ± 0.00036
5,C1CCN2C[C@@H]3C[C@@H](CN4CCCC[C@@H]34)[C@H]2C1,1.13 ± 0.04
6,CO[C@H]1C[C@@H]2CC[C@@H](C)[C@@](O)(O2)C(=O)C(=O)N2CCCC[C@H]2C(=O)O[C@H]([C@H](C)C[C@@H]2CC[C@@H](O)[C@H](OC)C2)CC(=O)[C@H](C)/C=C(\C)[C@@H](O)[C@@H](OC)C(=O)[C@H](C)C[C@H](C)/C=C/C=C/C=C/1C,0.964 ± 0.048
7,CC[N+](C)(CC)CCOC(=O)C(O)(c1ccccc1)C1CCCCC1 (configuration not stated),1.1 ± 0.03
8,Cc1cc(C)cc(OCC2CNC(=O)O2)c1 (configuration not stated),1.02 ± 0.03
9,CC(=O)Nc1c(I)cc(I)c(C(=O)O)c1I,0.949 ± 0.12
10,C=CC[C@@H]1/C=C(\C)C[C@H](C)C[C@H](OC)[C@H]2O[C@@](O)(C(=O)C(=O)N3CCCC[C@H]3C(=O)O[C@H](/C(C)=C/[C@@H]3CC[C@@H](O)[C@H](OC)C3)[C@H](C)[C@@H](O)CC1=O)[C@H](C)C[C@@H]2OC,0.857 ± 0.044
11,CN1CCCC(n2nc(Cc3ccc(Cl)cc3)c3ccccc3c2=O)CC1 (configuration not stated),1.04 ± 0.039
12,CC(=O)Oc1cccc(C)c1 [meta-CRESYL ACETATE],0.995 ± 0.048
13,CC(=O)Oc1cc2c(s1)CCN(C(C(=O)C1CC1)c1ccccc1F)C2 (configuration not stated),1.08 ± 0.1
14,Cc1nc(-c2ccc(OCC(C)C)c(C#N)c2)sc1C(=O)O,1.02 ± 0.038
15,O=C([O-])[C@H]1/C(=C/CO)O[C@@H]2CC(=O)N21.[Li+],1.12 ± 0.076
16,CO[C@@]1(NC(=O)C2SC(=C(C(N)=O)C(=O)O)S2)C(=O)N2C(C(=O)O)=C(CSc3nnnn3C)CS[C@@H]21 (some centres not stated),0.00904 ± 0.00015
17,CO[C@@]1(NC(=O)C(C(=O)O)c2ccc(O)cc2)C(=O)N2C(C(=O)O)=C(CSc3nnnn3C)CO[C@@H]21 (some centres not stated),0.993 ± 0.045
18,Clc1ccccc1CN1CCc2sccc2C1,1.02 ± 0.037
19,C/C=C(/C(=C/C)c1ccc(O)cc1)c1ccc(O)cc1,1.04 ± 0.035
20,COCC1=C(C(=O)OC(C)OC(=O)OC(C)C)N2C(=O)[C@@H](NC(=O)/C(=N\OC)c3csc(N)n3)[C@H]2SC1 (some centres not stated),1.034 ± 0.0056
21,Cc1cc(NS(=O)(=O)c2ccc(N)cc2)no1,1.01 ± 0.022
22,O=c1[nH]cnc2c1ncn2[C@@H]1O[C@H](CO)[C@@H](O)[C@H]1O,1.13 ± 0.034
23,COc1ccc(-c2cc(C(F)F)nn2-c2ccc(S(N)(=O)=O)cc2)cc1F,1.01 ± 0.035
24,Cc1c(OCC(F)(F)F)ccnc1C[S@@+]([O-])c1nc2ccccc2[nH]1,0.967 ± 0.085
25,CCC(=O)OCC(=O)[C@@]1(OC(=O)CC)[C@H](C)CC2C3C([C@@H](O)C[C@@]21C)[C@@]1(C)C=CC(=O)C=C1C[C@H]3Cl (some centres not stated),1.03 ± 0.019
26,C[C@@H]1CC2C3C[C@H](F)C4=CC(=O)C=C[C@]4(C)[C@@]3(F)[C@@H](O)C[C@]2(C)[C@@]1(O)C(=O)COC(=O)C(C)(C)C (some centres not stated),1.04 ± 0.12
